In PubChem BioAssay:

Key:
Test in all cases: inhibition of PEG-3 promoter-driven reporter – cell-based, HeLa, luciferase, CREF/GAPDH counter-screen panel, dose response (AID 624167)
PEG-3 [1] = target: PEG-3 (UniProt Q6IN02); settings: CREF/GAPDH counter-screens; HeLa PEG-Prom luciferase reporter, overnight, run 1, dose range 1, at 100 µM (top of the series) unless noted
PEG-3 [2] = target: PEG-3 (UniProt Q6IN02); settings: CREF/GAPDH counter-screens; HeLa PEG-Prom luciferase reporter, overnight, run 2, dose range 1, at 100 µM (top of the series) unless noted
Rat fibroblasts (CREF) [3] = settings: CREF/GAPDH counter-screens; run 1, dose range 1, at 100 µM (top of the series)
Rat fibroblasts (CREF) [4] = settings: CREF/GAPDH counter-screens; run 2, dose range 1, at 100 µM (top of the series)

Chain of PEG-3 (Q6IN02 whole entry, looked up): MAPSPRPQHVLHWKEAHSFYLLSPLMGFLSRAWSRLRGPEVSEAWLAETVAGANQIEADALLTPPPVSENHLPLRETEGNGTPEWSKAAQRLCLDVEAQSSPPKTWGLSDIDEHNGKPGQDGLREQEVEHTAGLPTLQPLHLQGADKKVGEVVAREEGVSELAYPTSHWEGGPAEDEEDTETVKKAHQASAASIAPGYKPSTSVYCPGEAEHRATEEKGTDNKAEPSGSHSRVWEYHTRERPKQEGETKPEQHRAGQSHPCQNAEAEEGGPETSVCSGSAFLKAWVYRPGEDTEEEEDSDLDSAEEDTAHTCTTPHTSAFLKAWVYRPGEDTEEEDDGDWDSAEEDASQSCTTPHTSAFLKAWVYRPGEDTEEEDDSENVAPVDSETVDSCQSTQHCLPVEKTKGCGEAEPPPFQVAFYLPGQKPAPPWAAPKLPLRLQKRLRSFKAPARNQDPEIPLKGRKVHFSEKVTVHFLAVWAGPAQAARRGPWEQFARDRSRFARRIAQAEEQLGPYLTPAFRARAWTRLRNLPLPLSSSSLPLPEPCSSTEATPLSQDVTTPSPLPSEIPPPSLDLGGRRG

Row | SMILES | inhibition (PEG-3 [1]) | inhibition (PEG-3 [2]) | inhibition (Rat fibroblasts (CREF) [3]) | inhibition (Rat fibroblasts (CREF) [4])
1 | CCCSc1ccc2nc(-c3ccccc3)cn2c1 | 98.4% | 98.8% | 92.4% | 95.7%
2 | COc1cc(CNCCN2CCOCC2)ccc1OCc1ccc(Cl)cc1Cl | 102% | 101% |  | 
3 | COc1ccc(CC(N)c2csc(NC(=O)Nc3ccccc3C(C)(C)C)n2)cc1 (stereo not given) | 102% | 98.5% |  | 
4 | COc1ccc(NS(=O)(=O)c2ccc3ccccc3c2)c2ncccc12 | 57.9% | 73.1% |  | 
5 | NC1=C(Br)C(=O)c2ncccc2C1=O | 99.1% | 101% | 98.1% | 98.6%
6 | COc1ccc(CCn2c(=N)c(C(=O)NC3CCCC3)cc3c(=O)n4cccc(C)c4nc32)cc1 | 44.4% | 47.1% |  | 
7 | CCOc1cc(CNCCO)cc(Br)c1OCc1ccccc1Cl | 100% | 99.1% |  | 
8 | COc1cc(SC)ccc1C(=O)Nc1ncc(C)s1 | 95.5% | 98.2% | 97.8% | 97.3%
9 | COc1ccc(C(=O)Nc2nc3ccccc3s2)c(OC)c1 | 101% | 98.8% | 97.3% | 97.7%
10 | C=CCn1c(C)cc(C(=O)COc2ccc(C)nc2[N+](=O)[O-])c1C | 61.3% | 43.4% | 42.2% | 46.5%
11 | Cc1ccc(C(=O)Nc2nc3ccccc3[nH]2)cc1 | 89.8% | 88.1% | 99.2% | 98.7%
12 | COc1cc(C(=O)N/N=C(\c2ccccc2)c2ccccn2)cc(OC)c1OC | 72.6% | 74.9% | 72.1% | 63.3%
13 | O=C(Nc1cc(S(=O)(=O)N2CCOCC2)ccc1Cl)c1cc([N+](=O)[O-])ccc1Cl | 98.9% | 98.9% | 85.8% | 98.1%
14 | O=C(N/N=C/c1sc(N2CCOCC2)nc1-c1ccccc1)c1cccc(S(=O)(=O)N2CCCC2)c1 | 63.5% | 53.5% | -19% | 87.5%
15 | Cc1cccc(C)c1NC(=O)c1nc(S(=O)(=O)Cc2ccccc2)ncc1Cl | 102% | 101% | 99.2% | 99%
16 | O=c1c2ccccc2sc2nc(CCl)nn12 | 102% | 102% | -2.66% | 33.8%
17 | O=C(Nc1ccccc1C(=O)Nc1nnc(C(F)(F)F)s1)c1ccccc1 | 93% | 88.8% | -3.72% | 11.8%
18 | O=C(Nc1cccc(C(=O)O)c1)Nc1ccc2c(c1)OCO2 | 95.9% | 94.8% | 84.8% | 85.5%

Row | SMILES | inhibition (PEG-3 [1]) | inhibition (PEG-3 [2]) | inhibition (Rat fibroblasts (CREF) [3]) | inhibition (Rat fibroblasts (CREF) [4])
19 | COc1ccc(CCN2C(=O)C=CC2=O)cc1OC | 102% | 101% | 99.5% | 98.6%
20 | CN=c1sc2c(n1C)C(=O)c1ccccc1C2=O | 101% | 98.9% | 97.8% | 98.9%
21 | CCCC(=O)NC(c1ccccc1)c1ccc2cccnc2c1O (stereo not given) | 36.8% | 71% [run 2, dose range 1, at 25 µM] | 59% | 44.9%
22 | COc1ccccc1CNCC(O)Cn1c2ccccc2c2ccccc21 (stereo not given) | 102% | 98.7% | 99.2% | 98.9%
23 | CCCn1nc(C(=O)Nc2nc(-c3ccccn3)cs2)c2ccccc2c1=O | 84.7% | 80.4% | 7.59% | 23.2%
24 | CCCOc1ccc2cc(-c3ccccn3)c(=O)oc2c1 | 93.5% | 94.5% | 96.1% | 95.4%
25 | COCCCNC(=O)c1ccc(Cn2c(=O)c3ccccc3n(Cc3ccccc3C#N)c2=O)cc1 | 63.4% | 64% | 40.3% | 38.4%
26 | CCOc1cccc(/C=N/NC(=S)Nc2cc(S(=O)(=O)N3CCOCC3)ccc2N2CCOCC2)c1O | 70.7% | 50.5% | 26.2% | 48.3%
27 | Cc1cc(C)c2c(N)c(C(=O)Nc3ncc(C)s3)sc2n1 | 90.9% | 98.2% | 99.2% | 98.9%
28 | CC(=O)NC(c1ccc(N(C)C)cc1)c1cc(Cl)c2cccnc2c1O (stereo not given) | 76.1% | 88.8% | -10.5% | 94.6%
29 | COC(CNC(=O)c1ccc2c3c(onc13)-c1ccccc1C2=O)OC | 102% | 102% | 98.9% | 100%
30 | COc1cc(NS(C)(=O)=O)ccc1Nc1c2ccccc2nc2ccccc12 | 102% | 99.2% | 86.1% | 95.2%
31 | Cc1cc(C2=NNC(=NC3CC3)SC2)c(C)n1-c1ccccc1F | 98% | 102% | 96.9% | 97.5%
32 | O=C(CCl)N1c2ccccc2Sc2ccc3ccccc3c21 | 99.4% | 101% | 99.4% | 99.6%
33 | O=C(Nc1nc2cc3c(cc2s1)OCCO3)C1=COCCO1 | 99.1% | 98% | 95.3% | 97%
34 | Cc1nc(SCC(=O)Nc2nc3ccccc3s2)c(C#N)c(C)c1C | 95.4% | 89% | 97.8% | 97%
35 | COc1ccc(/C=C2/CCCC(CN(C)C)C2=O)cc1 (stereo not given) | 99.5% | 98.8% | 95.5% | 68.5%
